Test [1] in a line: qHTS assay to test for compound auto fluorescence at 535 nm (green) in HEK293 cells (AID 720680). Also: % is scaled to controls: 0 for no effect and ±100 for the full control effect.
Test [2] is described as follows: qHTS assay to test for compound auto fluorescence at 460 nm (blue) in HEK293 cell free culture (AID 720681). Also: % is scaled to controls: 0 for no effect and ±100 for the full control effect. In a few lines: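 Blue fluorescence (Ex 405/Em 460 nm, triamterene-equivalent) was read immediately after pin transfer of compound or DMSO into medium (DMEM, 10% FBS) without cells.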
Test [3] is described as follows: qHTS assay to test for compound auto fluorescence at 535 nm (green) in HEK293 cell free culture (AID 720682). Also: % is scaled to controls: 0 for no effect and ±100 for the full control effect. In a few lines: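 Using fluorescein as calibrant, autofluorescence was quantified at 485/535 nm in cell-free DMEM containing 10% FBS after pintool addition of compound or vehicle.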
Test [4] can be described thus: qHTS assay to test for compound auto fluorescence at 590 nm (red) in HEK293 cell free culture (AID 720683). Also: % is scaled to controls: 0 for no effect and ±100 for the full control effect. In a few lines: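 Red-channel autofluorescence of compounds in culture medium (DMEM, 10% FBS), no cells, measured at 540/590 nm. Rose Bengal sodium is the reference fluorophore for equivalence.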
The nature of test [5]: qHTS assay to test for compound auto fluorescence at 590 nm (red) in HepG2 cell free culture (AID 720684). Also: % is scaled to controls: 0 for no effect and ±100 for the full control effect. In a few lines: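 No cells present: MEM + 10% FBS only. Compound pinned in, red label read (540/590 nm). Activity = fluorescence equivalent to Rose Bengal sodium.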
Test [6] can be described thus: qHTS assay to test for compound auto fluorescence at 460 nm (blue) in HepG2 cell free culture (AID 720685). Also: % is scaled to controls: 0 for no effect and ±100 for the full control effect. In outline: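 Cell-free plates of MEM plus 10% FBS received 23 nL compound or DMSO vehicle; blue-channel (405/460 nm) intensity scored against triamterene as reference fluorophore.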
The nature of test [7]: qHTS assay to test for compound auto fluorescence at 535 nm (green) in HepG2 cell free culture (AID 720686). Also: % is scaled to controls: 0 for no effect and ±100 for the full control effect.
Test [8] can be described thus: qHTS assay to test for compound auto fluorescence at 460 nm (blue) in HepG2 cells (AID 720687). Also: % is scaled to controls: 0 for no effect and ±100 for the full control effect. In a few lines:
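Blue-channel autofluorescence (Ex/Em 405/460 nm, triamterene-equivalent) was measured after 1 hr compound exposure at 37 C, 5% CO2. Cells were HepG2, plated overnight at 37 C in MEM plus 10% FBS.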

Test [9] can be described thus: qHTS assay to identify small molecule antagonists of the glucocorticoid receptor (GR) signaling pathway - cell viability counter screen (AID 720693). Also: nearly all actives have a fitted effect of over 55% in size. Also: potency is read from the fitted curve at half-maximal effect.
The nature of test [10]: qHTS assay for identifying genotoxic compounds that show differential cytotoxicity against isogenic chicken DT40 cell lines with known DNA damage response pathways - Rev3 mutant cell line (AID 743014). Also: nearly all actives have a fitted effect of over 55% in size. Also: potency is read from the fitted curve at half-maximal effect.
The nature of test [11]: qHTS assay to identify small molecule antagonists of the androgen receptor (AR) signaling pathway - cell viability counter screen (AID 743033; also: nearly all actives have a fitted effect of over 45% in size; also: potency is read from the fitted curve at half-maximal effect).
Test [12] concerns the target Androgen receptor (Homo sapiens) (UniProt P10275). Kind of test: qHTS assay to identify small molecule agonists of the androgen receptor (AR) signaling pathway (AID 743036; active = well fitted activation curve with a large enough effect in the signal ratio in the repeat runs, with a control signal flat, not every such curve was filed as active; the % refers to the signal ratio; also: % is scaled to controls: 0 for no effect and ±100 for the full control effect). In outline:
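In this Tox21 qHTS, 2,000 HEK293 AR-bla cells per well were incubated with compounds for 16 h at 37C and 5% CO2. Fluorescence intensity was recorded 2 h after adding LiveBLAzer B/G FRET substrate at room temperature.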

Test [13] has the same target. The test is described as follows: qHTS assay to identify small molecule agonists of the androgen receptor (AR) signaling pathway using the MDA cell line (AID 743040; also: % is scaled to controls: 0 for no effect and ±100 for the full control effect; nearly all actives have a fitted effect of over 20% in size). In outline: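 Stable MMTV-luciferase reporter in MDA-kb2 cells; note the promoter carries GR as well as AR response elements. 16 h compound treatment, 37C, 0% CO2; ONE-Glo luminescence endpoint.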
Test [14] is described as follows: qHTS assay to identify small molecule antagonists of the androgen receptor (AR) signaling pathway using the MDA cell line - cell viability counter screen (AID 743041; also: nearly all actives have a fitted effect of over 45% in size; also: potency is read from the fitted curve at half-maximal effect). In outline:
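Using the breast carcinoma line MDA-kb2 AR-luc, test chemicals were co-incubated with R1881 for 16 h; CellTiter-Fluor reagent, added at 15.5 h, provided a fluorescence measure of live cells.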

Test [15] has as its target Androgen receptor (Homo sapiens) (UniProt P10275). Kind of test: qHTS assay to identify small molecule antagonists of the androgen receptor (AR) signaling pathway using the MDA cell line (AID 743042; also: % is scaled to controls: 0 for no effect and ±100 for the full control effect; nearly all actives have a fitted effect of over 55% in size). In outline: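 Antagonist mode: compounds plus R1881 agonist added to MDA-kb2 AR-luc cells, incubated 16 h at 37C. Luciferase reporter luminescence quantified, with multiplexed CellTiter-Fluor readout for cell viability.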

The nature of test [16]: qHTS assay for identifying genotoxic compounds that show differential cytotoxicity against isogenic chicken DT40 cell lines with known DNA damage response pathways - Rad54/Ku70 mutant cell line (AID 743015). Also: nearly all actives have a fitted effect of over 60% in size. Also: potency is read from the fitted curve at half-maximal effect.
For test [17], the target named is Glucocorticoid receptor (Homo sapiens) (UniProt P04150). The test is described as follows: qHTS assay to identify small molecule antagonists of the glucocorticoid receptor (GR) signaling pathway (AID 720692; active = well fitted inhibition curve with a large enough effect in the signal ratio in the repeat runs, not every such curve was filed as active; the % refers to the signal ratio; also: potency is read from the fitted curve at half-maximal effect). In a few lines: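 Tox21 10K library screened in concentration-response for blockade of dexamethasone (5 nM final)-induced GRE-bla reporter activity in HeLa cells; 18 h treatment, fluorescence read.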
Chain of Glucocorticoid receptor (Homo sapiens) (P04150 whole entry, looked up): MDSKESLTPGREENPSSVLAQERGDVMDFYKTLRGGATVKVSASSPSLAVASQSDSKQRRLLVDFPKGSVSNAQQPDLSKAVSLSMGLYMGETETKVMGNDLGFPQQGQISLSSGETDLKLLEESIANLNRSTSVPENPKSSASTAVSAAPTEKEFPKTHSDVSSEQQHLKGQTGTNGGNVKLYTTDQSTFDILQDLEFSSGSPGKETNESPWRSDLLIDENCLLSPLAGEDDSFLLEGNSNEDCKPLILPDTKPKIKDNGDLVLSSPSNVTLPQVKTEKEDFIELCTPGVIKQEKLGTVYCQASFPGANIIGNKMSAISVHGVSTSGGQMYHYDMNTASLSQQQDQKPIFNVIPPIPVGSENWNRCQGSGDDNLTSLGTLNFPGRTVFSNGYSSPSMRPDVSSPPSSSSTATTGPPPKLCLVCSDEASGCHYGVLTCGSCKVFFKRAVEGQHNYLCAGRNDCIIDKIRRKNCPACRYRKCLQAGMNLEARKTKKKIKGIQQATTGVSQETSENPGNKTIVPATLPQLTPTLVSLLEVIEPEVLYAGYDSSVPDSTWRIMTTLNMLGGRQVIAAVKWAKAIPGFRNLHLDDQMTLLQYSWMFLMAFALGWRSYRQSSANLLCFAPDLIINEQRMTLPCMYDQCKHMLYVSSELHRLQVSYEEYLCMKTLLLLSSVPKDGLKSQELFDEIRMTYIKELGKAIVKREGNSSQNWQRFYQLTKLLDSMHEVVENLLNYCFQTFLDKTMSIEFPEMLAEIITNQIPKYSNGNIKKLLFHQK

Test [18] in a line: qHTS assay for identifying genotoxic compounds that show differential cytotoxicity against isogenic chicken DT40 cell lines with known DNA damage response pathways - wild type cell line (AID 743012). Also: potency is read from the fitted curve at half-maximal effect; nearly all actives have a fitted effect of over 60% in size. In a few lines: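 Endpoint: CellTiter-Glo luminescence, 30 min RT. Cells: wild type DT40, 300/well. Exposure: compounds in DMSO, 40 h, 37 C/5% CO2, after ~0.5 h pre-incubation.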

Test [19] addresses Androgen receptor (Homo sapiens) (UniProt P10275). The test is described as follows: qHTS assay to identify small molecule antagonists of the androgen receptor (AR) signaling pathway (AID 743035; active = well fitted inhibition curve with a large enough effect in the signal ratio in the repeat runs, not every such curve was filed as active; the % refers to the signal ratio; also: % is scaled to controls: 0 for no effect and ±100 for the full control effect). In a few lines: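 R1881 agonist challenge of a HEK293 UAS-beta-lactamase AR reporter line in the presence of compound (16 h, 37C); signal taken as FRET fluorescence after 2 h with LiveBLAzer B/G substrate at room temperature.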

For test [20], the target named is Glucocorticoid receptor (Homo sapiens) (UniProt P04150). Kind of test: qHTS assay to identify small molecule agonists of the glucocorticoid receptor (GR) signaling pathway (AID 720691; active = well fitted activation curve with a large enough effect in the signal ratio in the repeat runs, not every such curve was filed as active; the % refers to the signal ratio; also: % is scaled to controls: 0 for no effect and ±100 for the full control effect). In a few lines:
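Measures GR pathway activation through a GRE-beta-lactamase reporter stably integrated in HeLa cells, with 18 h compound treatment at 37 C and fluorescence detection using a FRET substrate.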

Each structure is given as a SMILES string. A number with no mark means an inactive call. Inconclusive results are not listed. Active and inactive are the calls of the source. Unless noted, calls follow the shape of the dose curve; as a rule, active = well fitted curve in the direction sought with a large enough effect in the repeat runs; inconclusive = weak or mixed curves; inactive = no such curve, though single readings can be large; an effect the other way counts as inactive or inconclusive.

Chain of Androgen receptor (Homo sapiens) (P10275 whole entry, looked up): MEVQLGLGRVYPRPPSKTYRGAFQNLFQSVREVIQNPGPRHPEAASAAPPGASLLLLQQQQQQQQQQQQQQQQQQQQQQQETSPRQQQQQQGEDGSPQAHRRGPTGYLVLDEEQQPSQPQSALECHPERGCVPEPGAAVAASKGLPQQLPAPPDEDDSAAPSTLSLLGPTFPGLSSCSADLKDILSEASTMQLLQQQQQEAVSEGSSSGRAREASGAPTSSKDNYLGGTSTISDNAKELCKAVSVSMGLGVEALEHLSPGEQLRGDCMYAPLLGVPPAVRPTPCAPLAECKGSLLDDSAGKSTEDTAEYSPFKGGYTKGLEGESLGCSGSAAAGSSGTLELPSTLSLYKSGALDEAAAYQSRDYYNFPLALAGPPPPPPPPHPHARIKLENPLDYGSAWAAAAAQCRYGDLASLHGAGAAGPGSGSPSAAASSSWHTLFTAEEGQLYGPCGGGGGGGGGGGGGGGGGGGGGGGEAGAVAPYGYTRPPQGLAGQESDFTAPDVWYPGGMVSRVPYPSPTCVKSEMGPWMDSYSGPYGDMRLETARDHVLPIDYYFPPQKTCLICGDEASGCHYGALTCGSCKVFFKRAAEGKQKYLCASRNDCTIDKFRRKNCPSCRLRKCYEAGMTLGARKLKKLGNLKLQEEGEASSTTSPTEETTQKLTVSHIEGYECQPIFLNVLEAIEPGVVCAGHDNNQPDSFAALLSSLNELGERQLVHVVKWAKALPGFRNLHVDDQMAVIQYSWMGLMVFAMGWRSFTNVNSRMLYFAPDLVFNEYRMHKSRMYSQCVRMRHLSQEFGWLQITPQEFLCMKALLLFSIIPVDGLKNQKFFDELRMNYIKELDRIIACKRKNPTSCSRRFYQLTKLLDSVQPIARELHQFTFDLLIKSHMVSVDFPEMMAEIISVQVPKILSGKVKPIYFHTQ

For the compound `O=C(OCC(O)CO)c1ccccc1Nc1ccnc2cc(Cl)ccc12` (centres undefined), the fluorescence, % of fluorescein in test [1] is -0.106% [at 18.6 µM]. Further, the fluorescence, % of fluorescent control in test [2] is 0.416% [at 18.6 µM]; in test [4], 0.0763% [at 18.6 µM]; in [6], 0.0675% [at 18.6 µM]; in test [8], 0.322% [at 18.6 µM]. Also, the activity change in test [3] is 0.0295% [at 18.6 µM]. In test [5], the fluorescence, % of Rose Bengal was 0.268% [at 18.6 µM]. Also, the fluorescence, % of fluorescein control in [7] is -0.0285% [at 18.6 µM]. Also, the Potency result in test [9], in test [10], in [11], in test [14] and in [15] was “inactive” throughout. The outcome in [12] and in [13] was inactive.
In the case of `N#CCc1ccc(Cl)cc1Cl`, the outcome in test [1], in test [3], in [4], in test [5] and in test [7] was inactive. Further, the Potency result in test [2], in test [6], in [8], in test [9], in [10] and in test [16] was “inactive” throughout. In addition, the Potency result in [11] and in test [14] was “inactive” each time.
As to `COC(=O)C1=C(C)NC(C)=C(C(=O)O[C@@H]2CCCN(Cc3ccccc3)C2)[C@@H]1c1cccc([N+](=O)[O-])c1`, the call in test [1], in test [3], in test [4], in [5] and in [7] was inactive. Moreover, the Potency result in test [2], in test [6] and in [8] was “inactive” throughout. Besides, the Potency in test [17] is 10.7 µM (active); in test [18], 13.3 µM (active); in test [10], 21.1 µM (active); in test [16], 13.3 µM (active).
For `C=C(C)CCCC(C)CCO` (centres undefined), the compound was classed as inactive in test [1], in test [3], in test [4], in [5] and in [7]. Besides, the Potency entry in [2], in [6], in test [8], in [9], in test [11] and in test [14] was “inactive” in each case. Besides, the Potency in test [16] was 54.5 µM (active).
Regarding `Nc1ncnc2c1ncn2[C@H]1CC[C@@H](CO)O1`, the call in test [1], in [3], in [4], in [5] and in test [7] was inactive. The Potency entry in test [2], in test [6], in test [8], in test [9], in test [10] and in test [11] was “inactive” each time. Further, the Potency entry in [14] was “inactive”. For the same compound, the Potency in test [18] is 26.6 µM (active); in test [16], 23.7 µM (active).
Turning to `CCCCCC#CC(=O)OC`, the compound was classed as inactive in [1], in test [3], in [4], in test [5] and in [7]. The Potency entry in test [2], in [6], in [8], in test [9], in test [10] and in test [11] was “inactive” in each case. Further, in test [14], the Potency entry was “inactive”.
`COc1cc(Nc2c(C#N)cnc3cc(OCCCN4CCN(C)CC4)c(OC)cc23)c(Cl)cc1Cl`: the call in test [1], in test [3], in test [4], in test [5] and in [7] was inactive. For the same compound, the Potency entry in test [2], in test [6] and in test [8] was “inactive” in each case. The Potency in test [9] is 23.9 µM (active); in test [18], 1.88 µM (active); in [10] it was 2.98 µM (active); in test [16] it was 2.37 µM (active); in test [11] it was 23.9 µM (active); in test [14] it was 33.5 µM (active).
Regarding `C[C@@H](O)[C@H]1C(=O)N2C(C(=O)O)=C([C@H]3CCCO3)S[C@H]12`, the compound was classed as inactive in test [1], in test [3], in [4], in test [5], in test [7] and in test [12]. Besides, the call in test [13] was inactive. Besides, the Potency entry in [2], in [6], in test [8], in test [9], in test [10] and in test [16] was “inactive” each time. For the same compound, the Potency result in [11], in [19], in test [14] and in test [15] was “inactive” each time.
In the case of `Cc1ccccc1S`, the outcome in [1], in test [3], in test [4], in [5] and in [7] was inactive. The Potency result in test [2], in test [6], in test [8], in [9], in [11] and in test [14] was “inactive” throughout. Also, the Potency is 34.6 µM (active) in test [18], 27.5 µM (active) in [10] and 38.9 µM (active) in test [16].
With `C/C=C/C=C/C=O`, the compound was classed as inactive in test [1], in [3], in test [4], in test [5], in [7] and in test [13]. For the same compound, the Potency entry in test [2], in [6], in [8], in test [20], in test [11] and in test [14] was “inactive” each time. In test [15], the Potency entry was “inactive”. Further, in [10], the Potency was 54.1 µM (active).
`O=C1c2ccccc2C(=O)C1(O)O`: the compound was called inactive in test [1], in [3], in test [4], in [5] and in test [7]. Further, the Potency entry in test [2], in test [6], in [8], in test [20] and in [14] was “inactive” in each case. Further, the Potency in test [10] was 24.5 µM (active); in test [16] it was 27.4 µM (active).
Consider `N#[N+]c1ccc2c(S(=O)(=O)[O-])cccc2c1O`, for which the result in test [1], in test [3], in [4], in test [5] and in [7] was inactive. For the same compound, the Potency entry in test [2], in test [6], in test [8], in [9], in test [10] and in [16] was “inactive” throughout. Besides, the Potency result in test [11] and in test [14] was “inactive” throughout.
For `O=C1C(=O)c2ccccc2C(O)=C1C1CCC(c2ccc(Cl)cc2)CC1` (centres undefined), the fluorescence, % of fluorescein in test [1] was -0.014% [at 18.6 µM]. Also, the fluorescence, % of fluorescent control is -0.0599% [at 18.6 µM] in test [2], 0.0147% [at 18.6 µM] in test [4], 0.0263% [at 18.6 µM] in [6] and 0.0025% [at 18.6 µM] in [8]. In addition, in [3], the activity change is -0.0167% [at 18.6 µM]. The fluorescence, % of Rose Bengal in test [5] was 0.0009% [at 18.6 µM]. Also, the fluorescence, % of fluorescein control in [7] was 0.136% [at 18.6 µM]. For the same compound, the Potency result in [9], in test [10], in [11] and in test [14] was “inactive” in each case. For the same compound, in test [18], the Potency was 5.07 µM (active).
`C[C@@H](O[C@H]1OCCN(Cc2n[nH]c(=O)[nH]2)[C@H]1c1ccc(F)cc1)c1cc(C(F)(F)F)cc(C(F)(F)F)c1`: the outcome in test [1], in test [3], in [4], in test [5], in test [7] and in [12] was inactive. In addition, the call in test [13] was inactive. Also, the Potency entry in [2], in test [6] and in [8] was “inactive” in each case. In addition, the Potency was 21.3 µM (active) in test [9], 23.7 µM (active) in test [18] and 23.7 µM (active) in test [16].
With `Brc1cc2ccccc2c2ccccc12`, the compound was called inactive in test [1], in test [3], in [4], in [5] and in test [7]. The Potency result in test [2], in [6], in test [8], in [20], in [11] and in test [14] was “inactive” in each case.

The record behind these values is PubChem BioAssay (Tox21).
